MsrA act: bovine MsrA enzyme activators, primary screen, biochemical, absorbance, HTS; purified bovine MsrA, absorbance read-out; activation, % at 10.6 µM; 360,000 compounds, 0.3% hits; in the data active = activation above about 7.5%;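 also: 0% = vehicle and 100% = reference activator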
MsrA inhibitor: bovine MsrA enzyme inhibitors, primary screen, biochemical, absorbance, HTS. purified bovine MsrA, absorbance read-out. inhibition, % at 15.5 µM. 360,000 compounds, 0.75% hits; in the data active = inhibition above about 4.5%;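 also: 0% = vehicle wells with enzyme and 100% = reference inhibitor wells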
rCAG binder: binders of r(CAG) RNA repeats, primary screen, biochemical, fluorescence; r(CAG) RNA repeat, TO-PRO-1 dye displacement fluorescence; inhibition, % at 3 µM; 370,000 compounds, 1.3% hits; AID 651821, 2012;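 active = inhibition above the plate cutoff, the mean of all test compounds on that plate plus 3 SD, cut at about 35% in these data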;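 also: 0% = DMSO alone and 100% = 100 µM mitoxantrone as full dye displacement; higher means more dye released from RNA so lower well fluorescence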
sPLA2-III inh: human group III sPLA2 inhibitors, primary screen, biochemical, QFRET, BODIPY PC-A2 liposome substrate; Group 3 secretory phospholipase A2 (Homo sapiens), Q9NZ20; QFRET BODIPY PC-A2 liposome hydrolysis, fluorescence; inhibition, % at 12.2 µM; 370,000 compounds, 0.56% hits;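 active = inhibition above mean plus 3 SD of compounds lying within the high and low control bounds, cut at about 19% in these data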;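 also: 0% = median of test compound wells and 100% = no enzyme DMSO wells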
Target sequence (Q9NZ20 whole entry, looked up): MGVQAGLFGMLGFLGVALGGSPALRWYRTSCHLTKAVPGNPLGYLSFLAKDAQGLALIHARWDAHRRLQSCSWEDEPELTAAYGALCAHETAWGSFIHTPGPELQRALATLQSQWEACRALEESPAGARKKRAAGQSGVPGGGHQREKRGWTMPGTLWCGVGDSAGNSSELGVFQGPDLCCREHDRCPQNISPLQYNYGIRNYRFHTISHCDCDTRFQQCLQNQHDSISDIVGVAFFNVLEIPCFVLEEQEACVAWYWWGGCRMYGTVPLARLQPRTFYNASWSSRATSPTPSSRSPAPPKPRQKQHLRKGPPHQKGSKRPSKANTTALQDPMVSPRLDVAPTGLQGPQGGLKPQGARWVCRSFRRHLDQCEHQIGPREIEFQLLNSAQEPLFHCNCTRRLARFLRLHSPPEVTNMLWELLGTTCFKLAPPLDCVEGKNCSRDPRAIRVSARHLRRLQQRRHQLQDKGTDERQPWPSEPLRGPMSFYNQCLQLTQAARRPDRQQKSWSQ
sPLA2 confirm: human group III sPLA2 inhibitors, confirmation, biochemical, QFRET, triplicate. recombinant hGIII-sPLA2, BODIPY PC-A2 QFRET fluorescence. shares compounds with sPLA2-III inh. inhibition, % at 12.2 µM. 2,000 compounds, 34% hits;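 active = mean inhibition across triplicates above the hit cutoff set in the earlier primary screen, cut at about 19% in these data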;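 also: 0% = enzyme with DMSO and 100% = DMSO wells lacking enzyme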
535nm interf: 535nm fluorescence optical interference, confirmation, artefact control for HGIII-sPLA2 inhibitor project, biochemical, QFRET | AID 743282, 2014 | inhibition, % at 12.2 µM | BODIPY FL product fluorescence interference | 2,000 compounds, 8.5% hits | shares compounds with sPLA2-III inh;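 active = average inhibition above the solvent-only control mean plus 3 SD, cut at about 6% in these data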;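 also: 0% = DMSO with substrate plus product and 100% = DMSO with substrate alone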
BODIPY interf DR: 535nm fluorescence optical interference, dose response, artefact control for HGIII-sPLA2 inhibitor project, biochemical, QFRET. shares compounds with sPLA2-III inh. BODIPY FL product fluorescence interference, cell-free. IC50, µM. 240 tested, under 10 active. AID 743455, 2014;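 active = IC50 at or below 10 µM; inactive = IC50 above 10 µM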
The depositor's hits bear a star; nt = no result given; ! = not active in a repeat. Shown are actives, neighbours in structure and some others; about 2.8% of the full set was active somewhere.

SMILES | MsrA act | MsrA inhibitor | rCAG binder | sPLA2-III inh | sPLA2 confirm | 535nm interf | others
Cc1ccccc1OCC(=O)Nc1ccc2c(c1)OCO2 | 1 | 0 | 0 | 23* | -2 | -8
OC(CNCc1cccs1)c1ccccc1 (stereo not drawn) | -2 | nt | nt | nt | nt | nt
O=[N+]([O-])c1ccccc1/C=N/n1c(C2CCCCC2)n[nH]c1=S | -1 | 0 | 9 | 20* | 28* | 5 | BODIPY interf DR=>122
CCn1c(-c2nn(-c3ccccc3)ccc2=O)n[nH]c1=S | 0 | 2 | -6 | 24* | 3 | -3
CC(C)c1ccc(/C=N/NC(=O)c2nnn(-c3nonc3N)c2CN2CCOCC2)cc1 | -2 | 0 | -2 | -8 | nt | nt
Cc1ccc(-c2cc(C(=O)Nc3ccc(S(=O)(=O)Nc4nc(C)cc(C)n4)cc3)c3ccccc3n2)cc1 | -5 | 1 | 8 | 9 | nt | nt
Cc1cc(NC(=O)CSc2nc(-c3ccccc3)c(C#N)c(=O)[nH]2)no1 | -3 | -1 | 16 | -12 | nt | nt
CC(=O)Nc1c(C)ccc(CNC(=O)COc2cc(C)ccc2C)c1C | -2 | 0 | -4 | 21* | -4 | -12
COc1ccc(NC(=S)Nc2ccc3nccnc3c2)cc1 | -8 | 0 | -4 | 23* | 5 | -3
O=C(Nc1nc(Cc2ccccc2)c(-c2ccccc2)n1Cc1ccccc1)c1ccccc1 | nt | nt | 9 | 20* | 2 | -5
CCCC(NCC(O)COc1ccc(-c2ccccc2)cc1)c1ccccc1 (stereo not drawn) | -1 | 1 | -3 | -27 | nt | nt
O=C(NCc1cccs1)c1cccnc1C(=O)O | -8 | nt | nt | nt | nt | nt
O=C(OCC(=O)C12CC3CC(CC(C3)C1)C2)c1ccccc1O | -7 | 1 | 3 | 19* | -6 | -4
CC(=O)OCC(=O)N1CCN(C(=O)C(=O)c2cccc(C(F)(F)F)c2)CC1 | nt | 0 | 0 | 22* | 4 | -3
CC(C)COc1ccc(C(=O)NC(=S)Nc2ccc(CN3CCOCC3)cc2)cc1 | -3 | 1 | 3 | 3 | nt | nt
OC(CCN1CCC2CCC(C2)C1)c1ccc(Br)cc1 (stereo not drawn) | -8 | 1 | -2 | 20* | 5 | -17
COc1cc(OC)cc(-c2c(-c3ccc(C(C)=O)cc3)c3cc(-c4cccc5[nH]ccc45)ccc3n2C)c1 | -4 | 3 | 20 | 11 | nt | nt
CCC1(C(=O)c2ccccc2)C2c3cc(Br)ccc3OC(=O)C21C(=O)N1CCOCC1 (stereo not drawn) | -1 | 0 | 3 | -16 | nt | nt
O=C1/C(=C\c2cccc(O)c2)SC(=S)N1Cc1ccccc1 | -4 | -1 | 25 | -28 | nt | nt
CCSc1nnc([C@@H](NC(=O)OC(C)(C)C)C(C)C)o1 | -2 | 0 | -3 | 19* | 2 | -3
N#Cc1nc(-c2ccccc2F)oc1N1CCCC1 | -2 | 2 | 1 | -1 | nt | nt
O=C(Nc1nc2ccccc2s1)c1cc(-c2ccco2)nc2ccccc12 | -2 | 3 | 20 | -12 | nt | nt
CCOc1ccc(NC(=O)COC(=O)C23CC4CC(CC(C4)C2)C3)c([N+](=O)[O-])c1 | -8 | 0 | 0 | 21* | -10 | -10
O=C(CNc1cccc(Cl)c1)NNC(=S)NCc1ccccc1 | -2 | 0 | 1 | 27* | 32* | -1 | BODIPY interf DR=>122
N#CCC[C@@H]1CC[C@]2(CCCN(C(=O)c3ccccc3)C2)O1 | nt | nt | 2 | 16 | nt | nt
SMILES | MsrA act | MsrA inhibitor | rCAG binder | sPLA2-III inh | sPLA2 confirm | 535nm interf | others
CCCCSc1nnc(-c2ccc(C)cc2)c2ccccc12 | -2 | 0 | -4 | 24* | -1 | -11
CCOC(=O)c1c(C)[nH]c(=S)c(C#N)c1-c1ccc(Cl)cc1 | 0 | 3 | 26 | 15 | nt | nt
COc1ccc(NC(=O)NNC(=O)c2cc(C3CC3)nc3ccccc23)c(OC)c1 | -3 | 1 | 6 | -20 | nt | nt
CCCOc1cccn2c(N(C=O)Cc3ccc(OC)cc3)c(CC)nc12 | 7 | -1 | 3 | 1 | nt | nt
O=C(Nc1nc2ccccc2n1Cc1ccc(Cl)cc1)c1ccco1 | 0 | 0 | 0 | 1 | nt | nt
Cc1cccc2sc(NNC(=O)C3=COCCO3)nc12 | -11 | 2 | 4 | 21* | 23* | -7
CC(CCC(=O)Nc1nncs1)C(=O)O (stereo not drawn) | -1 | 0 | 2 | 20* | 0 | 3
CCc1noc(C)c1C(=O)Nc1nc2c(C)cccc2s1 | -3 | 2 | -3 | -18 | nt | nt
CCOc1ccccc1NC(=O)N1CCCC1C(=O)Nc1nnc(CC)s1 (stereo not drawn) | -11 | 0 | -4 | 2 | nt | nt
CCOc1ccc(C(Nc2cccnc2)c2cc(Cl)c3cccnc3c2O)cc1 (stereo not drawn) | -4 | 0 | 3 | 24* | 16 | 3
O=C(N/N=C/c1ccncc1)c1cc([N+](=O)[O-])cc([N+](=O)[O-])c1O | -2 | 2 | 33 | 20* | 14 | 0
COC(=O)CNC(=O)COC(=O)/C=C/c1cccs1 | -5 | 2 | -2 | 4 | nt | nt
O=C1N=C(N2CCOCC2)S/C1=C\c1cccnc1 | 1 | 2 | -1 | 0 | nt | nt
COc1cc(/C=N/Nc2ccccc2[N+](=O)[O-])cc(OC)c1O | -4 | 0 | 19 | -6 | nt | nt
S=c1[nH]c(-c2ccccc2)cn1/N=C/c1cccs1 | 0 | 1 | 5 | 24* | 38* | 12*
O=c1nc(NCc2ccccc2Cl)cn[nH]1 | -11 | 0 | -4 | 25* | -1 | -6
COCCCN1C(=O)C(CC(=O)NCc2ccco2)CC(C(=O)N2CCOCC2)=C1C (stereo not drawn) | -8 | 1 | 0 | 21* | 0 | 0
CCOC(=O)c1ccc(N2CCN(c3ccccc3F)CC2)c(NC(=O)Nc2cccc(OC)c2)c1 | -7 | 1 | 14 | 21* | -10 | -16
O=C(O)CCCNC(=O)C(c1ccccc1)c1ccccc1 | -4 | 0 | 0 | 21*! | -2 | -6
Cc1cc(N)n(-c2ccc(C)c(C)c2)n1 | -9 | -1 | -2 | 5 | nt | nt
NC(=S)NN=C(c1ccccc1)c1ccccc1 | -3 | 1 | 3 | 19* | 22* | -4
CCOC(=O)c1cc(CC)sc1/N=C/C1=C(O)CC(C)(C)CC1=O | -2 | 0 | -3 | 23* | 11 | -2
CS(=O)(=O)N1CCN(c2ccc([N+](=O)[O-])c(NCc3ccccc3)c2)CC1 | -2 | 1 | 2 | -1 | nt | nt
O=C(NC(=S)NNC(=O)c1ccccc1O)c1cccnc1 | 4 | 2 | -2 | 33* | 16 | -4
CC1(C)CCCN(C(=O)c2ccc3c(c2NCCO)C(=O)c2ccccc2C3=O)C1 | 0 | 1 | 0 | 26* | 36* | -14 | BODIPY interf DR=>122

Compound activity: PubChem BioAssay, The Scripps Research Institute Molecular Screening Center
